Experimental data reported in the supplement of paper PMC10849652.
Of roughly 7,900 targets only a part is listed; those with a hit were picked by preference. About 0.6% of all pairs of compound and target were hits.

Tests used:
Assay in all cases: log2 fold change, soluble protein after heating vs DMSO (PISA); higher = thermal stabilisation; K562 cells, 10 uM, 30 min; active = over 0.2 and 3.5 SD of the protein, either way, in both replicates (recomputed)
[1] = compound: C1=CC=C(C=C1)[C@H](COC2=CC3=C(C=C2)NC(=O)N3)NC(=O)C4=CC=CN(C4=O)CC5=CC(=C(C=C5)F)F
In short: (§1)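 Values are thermal stability changes relative to control samples and are taken from duplicates. They are stated as log2 fold changes. Before quantification by TMTpro 16plex LC-MS/MS with equalised channel sums, K562 cells at 2×10^6 cells/mL were treated with 10 μM compound for 30 min, heated in aliquots for 3 min across 48°C-58°C, pooled, extracted in PBS with 0.5% NP-40 at 4°C, and centrifuged at 21,000xg for 90 min to give the soluble supernatant.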

[2] = compound: CC1=C(SC2=C1C(=N[C@H](C3=NN=C(N32)C)CC(=O)N)C4=CC=C(C=C4)Cl)C
In short: as §1

[3] = compound: c1ccc([C@@H]2C[C@H]2NC2CCNCC2)cc1
In short: as §1

[4] = compound: CC1=C2C(=CC=C1)N=C(N(C2=O)C3=CC=CC=C3C)CN4C=NC5=C(N=CN=C54)N
In short: as §1

[5] = compound: Cc1sc2c(c1C)C(c1ccc(Cl)cc1)=N[C@@H](CC(=O)OC(C)(C)C)c1nnc(C)n1-2
In short: as §1

Measured: log2 fold change

PCBP2 (UniProt F8VZX2)
inactive: [1] -0.1 | [2] -0.107 | [3] 0.019

PSMC3 (UniProt E9PLG2)
inactive: [1] 0.03 | [4] -0.056 | [5] 0.252

PSD3 (UniProt Q9NYI0)
inactive: [2] 0.045 | [4] 0.052 | [3] -0.028

PKM isoform 2 (UniProt P14618)
inactive: [1] 0.063 | [4] -0.057 | [5] -0.046

PHKA1 (UniProt P46020)
inactive: [1] 0.028 | [2] -0.078 | [5] 0.103 | [3] 0.011

POLB (UniProt P06746)
inactive: [2] 0.053 | [5] -0.107 | [3] -0.006

PSMB9 (UniProt P28065)
Chain of UniProt P28065 (P28065 whole entry, looked up): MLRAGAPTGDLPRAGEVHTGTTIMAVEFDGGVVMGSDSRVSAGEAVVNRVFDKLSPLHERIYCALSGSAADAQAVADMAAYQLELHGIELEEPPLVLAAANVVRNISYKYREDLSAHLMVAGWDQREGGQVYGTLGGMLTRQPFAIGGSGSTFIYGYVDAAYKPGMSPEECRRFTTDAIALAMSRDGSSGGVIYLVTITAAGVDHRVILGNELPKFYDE
inactive: [1] 0.182 | [2] 0.138 | [4] 0.179 | [3] -0.203

PSMD8 (UniProt K7ERW6)
inactive: [4] 0.2 | [5] 0.03

PTP4A3 (UniProt O75365)
Chain of UniProt O75365 (O75365 whole entry, looked up): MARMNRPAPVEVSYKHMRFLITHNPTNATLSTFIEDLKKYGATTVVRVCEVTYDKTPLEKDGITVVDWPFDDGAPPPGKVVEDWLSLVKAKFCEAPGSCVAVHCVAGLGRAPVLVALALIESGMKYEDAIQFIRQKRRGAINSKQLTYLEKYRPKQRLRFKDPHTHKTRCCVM
inactive: [1] 0.037 | [4] 0.391

PPP2R5B (UniProt Q15173)
inactive: [1] -0.058 | [4] -0.098

PNN (UniProt Q9H307)
inactive: [1] 0.084 | [2] 0.021 | [3] 0.012

PUF60 isoform 2 (UniProt Q9UHX1)
Chain of UniProt Q9UHX1 (Q9UHX1 whole entry, looked up): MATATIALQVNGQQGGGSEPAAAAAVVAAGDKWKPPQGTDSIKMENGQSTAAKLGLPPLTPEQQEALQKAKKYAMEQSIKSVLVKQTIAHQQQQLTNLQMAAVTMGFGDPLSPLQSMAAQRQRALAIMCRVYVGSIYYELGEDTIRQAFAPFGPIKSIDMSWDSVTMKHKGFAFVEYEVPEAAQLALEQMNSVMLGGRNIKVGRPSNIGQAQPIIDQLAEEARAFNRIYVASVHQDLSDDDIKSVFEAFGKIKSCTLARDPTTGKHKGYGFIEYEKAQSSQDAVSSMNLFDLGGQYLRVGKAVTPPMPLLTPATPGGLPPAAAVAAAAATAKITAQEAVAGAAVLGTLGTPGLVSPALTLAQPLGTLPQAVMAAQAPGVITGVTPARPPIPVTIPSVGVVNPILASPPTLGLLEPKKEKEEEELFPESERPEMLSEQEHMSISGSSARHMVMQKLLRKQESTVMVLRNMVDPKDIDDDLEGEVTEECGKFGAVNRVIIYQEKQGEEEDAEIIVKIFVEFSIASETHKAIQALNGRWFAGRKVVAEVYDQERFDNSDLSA
inactive: [1] 0.044 | [2] 0.097 | [4] -0.312 | [5] -0.146 | [3] -0.079

PIAS4 (UniProt Q8N2W9)
inactive: [5] 0.129

PRKD3 (UniProt O94806)
inactive: [1] -0.103 | [2] 0.044 | [4] -0.007 | [3] -0.097

PAN2 (UniProt Q504Q3)
inactive: [1] -0.298 | [4] 0.053

PARG (UniProt Q86W56)
inactive: [1] -0.043 | [2] -0.013 | [4] 0.018 | [5] -0.009 | [3] -0.075

PTPA (UniProt A6PVN8)
inactive: [1] 0.011 | [2] 0.011 | [4] 0.001 | [5] -0.015 | [3] 0.148

PCNX1 (UniProt Q96RV3)
inactive: [1] 0.064 | [4] 0.103 | [5] -0.122

PSMA3 (UniProt G3V4X5)
inactive: [1] -0.073 | [4] 0.147

PCF11 (UniProt O94913)
Chain of UniProt O94913 (O94913 whole entry, looked up): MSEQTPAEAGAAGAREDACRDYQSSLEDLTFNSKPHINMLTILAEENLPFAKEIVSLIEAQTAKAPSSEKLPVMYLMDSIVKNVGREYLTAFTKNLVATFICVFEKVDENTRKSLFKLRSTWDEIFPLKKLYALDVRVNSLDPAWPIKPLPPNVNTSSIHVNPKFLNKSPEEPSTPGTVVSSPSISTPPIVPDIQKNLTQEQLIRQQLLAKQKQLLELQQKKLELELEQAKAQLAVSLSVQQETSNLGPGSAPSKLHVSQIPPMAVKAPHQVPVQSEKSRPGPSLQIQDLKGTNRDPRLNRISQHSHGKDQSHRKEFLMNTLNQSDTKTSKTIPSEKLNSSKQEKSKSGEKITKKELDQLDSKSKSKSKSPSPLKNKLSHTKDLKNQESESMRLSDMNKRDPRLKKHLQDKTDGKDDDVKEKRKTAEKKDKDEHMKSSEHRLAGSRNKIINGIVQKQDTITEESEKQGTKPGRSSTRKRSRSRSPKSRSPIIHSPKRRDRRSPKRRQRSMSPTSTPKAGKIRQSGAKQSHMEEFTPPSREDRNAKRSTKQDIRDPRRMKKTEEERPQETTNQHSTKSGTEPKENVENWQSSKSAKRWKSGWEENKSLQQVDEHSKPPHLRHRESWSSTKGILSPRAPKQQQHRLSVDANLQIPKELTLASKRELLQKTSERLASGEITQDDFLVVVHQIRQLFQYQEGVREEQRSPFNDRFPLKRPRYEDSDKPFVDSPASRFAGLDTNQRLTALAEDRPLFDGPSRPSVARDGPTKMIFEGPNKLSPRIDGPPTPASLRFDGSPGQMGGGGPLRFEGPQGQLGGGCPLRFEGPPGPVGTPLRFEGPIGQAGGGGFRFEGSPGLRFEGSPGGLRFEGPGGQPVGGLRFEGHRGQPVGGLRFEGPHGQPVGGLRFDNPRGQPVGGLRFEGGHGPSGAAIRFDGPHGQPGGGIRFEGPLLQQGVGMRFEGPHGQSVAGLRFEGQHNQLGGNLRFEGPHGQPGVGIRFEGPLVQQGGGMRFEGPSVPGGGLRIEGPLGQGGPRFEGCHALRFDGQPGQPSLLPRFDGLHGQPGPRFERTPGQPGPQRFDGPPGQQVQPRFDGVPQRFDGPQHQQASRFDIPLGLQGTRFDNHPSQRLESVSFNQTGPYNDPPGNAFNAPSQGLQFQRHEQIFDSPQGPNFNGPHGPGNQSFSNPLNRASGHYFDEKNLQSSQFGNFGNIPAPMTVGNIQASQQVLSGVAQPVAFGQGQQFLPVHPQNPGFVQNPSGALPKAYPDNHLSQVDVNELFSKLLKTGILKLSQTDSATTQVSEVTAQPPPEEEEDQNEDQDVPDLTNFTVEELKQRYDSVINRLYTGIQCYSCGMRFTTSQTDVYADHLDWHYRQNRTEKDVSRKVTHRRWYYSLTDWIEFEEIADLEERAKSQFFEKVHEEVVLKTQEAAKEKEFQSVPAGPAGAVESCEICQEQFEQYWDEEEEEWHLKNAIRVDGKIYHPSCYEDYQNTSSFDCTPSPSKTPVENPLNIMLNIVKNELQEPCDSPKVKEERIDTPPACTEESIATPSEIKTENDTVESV
inactive: [1] -0.319 | [2] -0.02 | [4] 0.068 | [3] 0.006

PTGFRN (UniProt Q9P2B2)
inactive: [1] -0.014 | [2] 0.036 | [4] 0.043 | [5] 0.04 | [3] -0.006

PGM3 isoform 4 (UniProt O95394)
inactive: [1] -0.082 | [2] 0.039 | [4] 0.066 | [5] 0.012 | [3] -0.088

PHC3 isoform 7 (UniProt Q8NDX5)
inactive: [1] -0.023 | [2] -0.025 | [3] -0.075

PI4K2A (UniProt Q9BTU6)
Chain of UniProt Q9BTU6 (Q9BTU6 whole entry, looked up): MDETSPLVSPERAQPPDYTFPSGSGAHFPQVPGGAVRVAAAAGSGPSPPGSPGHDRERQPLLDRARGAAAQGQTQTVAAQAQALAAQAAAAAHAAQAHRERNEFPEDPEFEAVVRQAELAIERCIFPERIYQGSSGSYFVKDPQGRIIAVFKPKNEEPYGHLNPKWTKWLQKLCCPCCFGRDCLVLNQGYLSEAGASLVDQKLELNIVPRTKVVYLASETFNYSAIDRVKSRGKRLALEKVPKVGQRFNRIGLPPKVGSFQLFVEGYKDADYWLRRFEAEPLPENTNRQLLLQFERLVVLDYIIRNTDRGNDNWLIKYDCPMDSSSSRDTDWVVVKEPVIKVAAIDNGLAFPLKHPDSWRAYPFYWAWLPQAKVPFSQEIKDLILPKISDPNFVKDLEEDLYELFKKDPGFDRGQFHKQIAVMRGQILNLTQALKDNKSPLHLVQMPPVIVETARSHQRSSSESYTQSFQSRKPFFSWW
inactive: [1] 0.015 | [2] 0.043 | [4] 0.064 | [5] -0.004 | [3] 0.013

PRKCQ (UniProt Q04759)
Chain of UniProt Q04759 (Q04759 whole entry, looked up): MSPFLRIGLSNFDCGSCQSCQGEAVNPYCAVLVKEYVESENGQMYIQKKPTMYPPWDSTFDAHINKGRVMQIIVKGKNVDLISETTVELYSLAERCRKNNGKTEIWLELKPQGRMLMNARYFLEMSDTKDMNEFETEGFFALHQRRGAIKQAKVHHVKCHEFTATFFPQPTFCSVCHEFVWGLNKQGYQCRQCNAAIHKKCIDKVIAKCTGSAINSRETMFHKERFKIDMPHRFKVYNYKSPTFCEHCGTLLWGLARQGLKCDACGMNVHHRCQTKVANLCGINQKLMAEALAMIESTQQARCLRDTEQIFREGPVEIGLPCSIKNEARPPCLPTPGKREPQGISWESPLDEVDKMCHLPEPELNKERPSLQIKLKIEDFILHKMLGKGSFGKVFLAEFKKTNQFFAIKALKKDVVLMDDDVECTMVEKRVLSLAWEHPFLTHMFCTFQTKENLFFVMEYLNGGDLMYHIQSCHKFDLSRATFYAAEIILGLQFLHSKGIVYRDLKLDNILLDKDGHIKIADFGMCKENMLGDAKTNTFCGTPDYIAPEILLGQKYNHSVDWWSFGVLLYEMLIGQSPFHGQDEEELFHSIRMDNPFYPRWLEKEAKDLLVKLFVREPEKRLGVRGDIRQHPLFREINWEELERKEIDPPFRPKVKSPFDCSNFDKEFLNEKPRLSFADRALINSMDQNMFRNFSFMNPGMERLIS
inactive: [1] -0.064 | [2] 0.069 | [4] 0.104 | [5] 0.033 | [3] 0

PRR14L (UniProt Q5THK1)
inactive: [2] -0.052 | [4] 0.312 | [5] 0.042 | [3] 0.103

PEX5 isoform 4 (UniProt P50542)
inactive: [2] -0.147 | [4] 0.043 | [5] 0.059 | [3] 0.006

PDPK1 (UniProt O15530)
inactive: [2] 0.065 | [4] 0.014 | [5] -0.038 | [3] -0.018

PUM1 (UniProt Q14671)
inactive: [2] 0.116 | [5] 0.059 | [3] -0.094

PHKA2 (UniProt P46019)
Chain of UniProt P46019 (P46019 whole entry, looked up): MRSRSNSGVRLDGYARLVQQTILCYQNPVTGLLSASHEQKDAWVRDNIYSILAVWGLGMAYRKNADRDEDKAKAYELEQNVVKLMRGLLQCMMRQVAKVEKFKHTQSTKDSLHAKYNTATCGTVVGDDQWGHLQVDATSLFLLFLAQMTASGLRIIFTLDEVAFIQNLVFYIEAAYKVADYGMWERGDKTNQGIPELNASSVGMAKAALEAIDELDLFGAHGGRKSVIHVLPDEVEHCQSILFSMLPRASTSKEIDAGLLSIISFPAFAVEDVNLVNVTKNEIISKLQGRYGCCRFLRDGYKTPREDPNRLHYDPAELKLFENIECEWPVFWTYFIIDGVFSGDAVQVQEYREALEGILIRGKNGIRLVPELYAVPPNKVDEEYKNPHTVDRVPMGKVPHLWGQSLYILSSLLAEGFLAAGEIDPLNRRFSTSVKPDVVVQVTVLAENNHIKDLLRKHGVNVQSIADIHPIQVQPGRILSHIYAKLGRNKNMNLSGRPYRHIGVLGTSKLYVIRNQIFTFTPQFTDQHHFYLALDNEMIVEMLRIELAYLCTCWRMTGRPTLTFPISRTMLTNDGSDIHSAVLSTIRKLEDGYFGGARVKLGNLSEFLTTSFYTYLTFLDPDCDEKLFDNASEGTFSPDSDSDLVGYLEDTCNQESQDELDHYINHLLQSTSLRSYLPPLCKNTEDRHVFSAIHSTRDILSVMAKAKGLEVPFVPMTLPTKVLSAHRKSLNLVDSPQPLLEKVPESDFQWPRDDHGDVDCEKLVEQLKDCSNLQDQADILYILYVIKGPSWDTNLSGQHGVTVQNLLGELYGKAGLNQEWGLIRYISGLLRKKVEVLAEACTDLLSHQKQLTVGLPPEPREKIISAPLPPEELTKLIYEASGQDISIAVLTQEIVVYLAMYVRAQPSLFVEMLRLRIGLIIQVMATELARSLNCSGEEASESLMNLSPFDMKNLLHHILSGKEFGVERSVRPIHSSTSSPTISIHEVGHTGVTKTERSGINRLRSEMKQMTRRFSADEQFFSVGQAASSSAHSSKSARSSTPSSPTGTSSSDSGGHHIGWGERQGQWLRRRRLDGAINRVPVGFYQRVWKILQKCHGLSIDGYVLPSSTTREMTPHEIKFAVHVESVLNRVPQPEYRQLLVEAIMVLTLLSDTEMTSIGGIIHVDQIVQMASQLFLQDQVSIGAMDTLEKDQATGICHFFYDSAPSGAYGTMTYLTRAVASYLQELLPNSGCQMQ
inactive: [1] -0.018 | [2] -0.003 | [4] 0.053 | [5] 0.023 | [3] 0.024

POGZ (UniProt Q7Z3K3)
inactive: [2] 0.056 | [4] 0.099 | [5] 0.025 | [3] -0.032

PPP1R12C (UniProt Q9BZL4)
inactive: [1] -0.16 | [4] 0.05 | [5] 0.053

PSMC1 (UniProt G3V4X1)
inactive: [2] -0.021 | [3] 0.112

PSMD8 (UniProt K7EK21)
inactive: [2] -0.11 | [3] 0.188

PDE4DIP (UniProt E9PS60)
inactive: [2] 0.013 | [4] -0.209 | [3] -0.069

POLR2K (UniProt P53803)
inactive: [1] 0.053 | [2] 0.06 | [4] 0.046 | [5] 0.032 | [3] -0.056
